# Assay results taken from PubChem BioAssay (Tox21).
# Results filed as inconclusive are left out. Where a call stands in place of a potency, no number is given. Active and inactive are the calls of the source. Calls follow the shape of the dose curve; as a rule, active = well fitted activation curve with a large enough effect in the signal ratio in the repeat runs (not every such curve was filed as active); inconclusive = weak or mixed curves; inactive = flat fitted curve, though single readings scatter; the % refers to the signal ratio.
# Assay: p53 small molecule agonists, cell-based qHTS assay (AID 1963582)
# Settings: HCT-116 p53RE-bla reporter, beta-lactamase FRET ratio, 16 h; series mostly up to 66 µM
# In short: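 Measured: fluorescence from cleaved LiveBLAzer substrate. System: p53RE-bla cells, 16 h compound treatment at 37 C, 2 h substrate step at room temperature.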
# Potency is read from the fitted curve at half-maximal effect.
row,SMILES,Potency
1,CNC(=O)Oc1cc(C)c(N(C)C)c(C)c1,inactive
2,CCNP(=S)(OC)O/C(C)=C/C(=O)OC(C)C (stereo not drawn),inactive
3,C[C@H](CN1CCOCC1)C(C(=O)N1CCCC1)(c1ccccc1)c1ccccc1,inactive
4,CCCCP(CCCC)CCCC,inactive
5,CCN[C@@H](C)Cc1ccccc1,inactive
6,CC(=O)Nc1cc([As](=O)(O)O)ccc1O,inactive
7,C#CC1(O)CCCCC1,inactive
8,BrCBr,inactive
9,Oc1c(Br)c(Br)c(Br)c(Br)c1Br,inactive
10,CC(N)=S,inactive
11,CCN(CC)CCOC(=O)C(C)(c1ccccc1)c1ccccc1,inactive
12,O=[N+]([O-])c1cc([N+](=O)[O-])c2ccccc2c1,inactive
13,CCCCCCCCCCCCN(C)C,inactive
14,CN(C)CCc1c[nH]c2cccc(O)c12,inactive
15,CC1(C)[C@H](C=C(Cl)Cl)[C@@H]1C(=O)O[C@@H](C#N)c1cccc(Oc2ccccc2)c1,inactive
16,N[C@@H]1C[C@H]1c1ccccc1,inactive
17,CC(C)=CCOc1c2occc2cc2ccc(=O)oc12,inactive
18,O=c1[nH]c2ccccc2n1C1CCNCC1,inactive
19,CN1COCN(Cc2cnc(Cl)s2)/C1=N\[N+](=O)[O-],inactive

row,SMILES,Potency
1,CCN(CC)C(=O)N[C@@H]1C=C2c3cccc4[nH]cc(c34)C[C@@H]2N(C)C1,inactive
2,COP(N)(=S)OC,inactive
3,CCOC(=O)c1cn2nc(OP(=S)(OCC)OCC)cc2nc1C,inactive
4,CC(C)(OO)c1ccccc1,inactive
5,CC(=O)CCc1ccc2c(c1)OCO2,inactive
6,ClP(Cl)(Cl)(Cl)Cl,inactive
7,CC(C)N(Cc1ccccc1)C(=O)C(C)(C)C,inactive
8,COc1cccc([C@@]2(O)CCCC[C@@H]2CN(C)C)c1,inactive
9,CC(C)(C)NCC(O)c1ccccc1Cl (stereo not drawn),inactive
10,CCOc1ccc(C(C)(C)COCc2cccc(Oc3ccccc3)c2)cc1,inactive
11,N#Cc1c[nH]cc1-c1cccc2c1OC(F)(F)O2,14.5 µM (active)
12,CN(C)c1ccc(N=Nc2ccccc2)cc1,inactive
13,CC(CC(C#N)(c1ccccc1)c1ccccc1)N(C)C (stereo not drawn),inactive
14,COc1ccc2c(C(=O)c3ccc(Cl)cc3)c(C)n(CC(=O)O)c2c1,inactive
15,CC(C)NCC(O)c1ccc([N+](=O)[O-])cc1 (stereo not drawn),inactive
16,O=C(O)C(F)(F)C(F)(F)C(F)(F)C(F)(F)C(F)(F)F,inactive
17,O=[N+]([O-])c1ccc(CCl)cc1,inactive
18,CCOC(=O)CCN(SN(C)C(=O)Oc1cccc2c1OC(C)(C)C2)C(C)C,inactive
19,O=C(N/N=C/c1ccc([N+](=O)[O-])o1)c1cc([N+](=O)[O-])cc([N+](=O)[O-])c1O,inactive
